This passage reports composite z-score and z-score results from PubChem BioAssay.

The structures appear in SMILES notation. The source made the active and inactive calls.

Experiment [1] is described as follows: compounds binding Alexa647 anti-His antibody – biochemical, small-molecule microarray, 635 nm fluorescence, artefact control for SMM control protein annotation, primary screen (AID 1128).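 Also: score merges feature fluorescence with signal-to-noise for each printed compound spot.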 The conditions noted are these: higher = more signal.
The test system of experiment [2] is Human papillomavirus type 1a E7 protein (residues 1-88). Nature of the experiment: HPV1a E7 small-molecule binders, primary screen, biochemical, small-molecule microarray, residues 1-88, 635 nm (AID 1129). The note with it: small-molecule microarray binding, fluorescence 635 nm; higher = more signal.
The target in experiment [3] is Focal adhesion kinase 1 (Homo sapiens) (UniProt Q05397). The experiment can be described thus: PTK2 protein binding on printed compound slides – biochemical, small-molecule microarray, 635/667 nm fluorescence, BSA, DTT, primary screen (AID 1130).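 Also: composite of spot emission at 667 nm and signal to noise over triplicate slides.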 The note with it: 635 nm fluorescence, higher = more signal.
Experiment [4] relates to Fibrinogen (Alexa647-labelled). The experiment can be described thus: Alexa647-fibrinogen binding to printed small molecules – biochemical, small-molecule microarray, 635/667 nm fluorescence, artefact control for SMM control-protein annotation, profiling panel (AID 1131).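 Also: z-score merges 667 nm fluorescence with per-spot signal-to-noise over triplicate slides.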 The conditions noted are these: fibrinogen-A647 binding fluorescence, higher = more signal.
Experiment [5] deals with Follistatin (Homo sapiens) (UniProt P19883). The experiment can be described thus: FST protein binding to printed compounds – biochemical, small-molecule microarray, 635/667 nm fluorescence, primary screen (AID 1132). The conditions noted are these: 635 nm fluorescence, higher = more signal.
Experiment [6] concerns the target Fibroblast growth factor 2 (Homo sapiens) (UniProt P09038). Nature of the experiment: basic fibroblast growth factor binding to printed compounds – biochemical, small-molecule microarray, 635/667 nm fluorescence, primary screen (AID 1133). The note with it: FGF2, fluorescence 635/667, higher = more signal.
A short description of experiment [7]: JC-1 mitochondrial potential readout, lung cancer cells – cell-based, A549, JC-1 fluorescence, basal, 24 h, 100 nL, profiling panel (AID 1138).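 Also: A549 lung adenocarcinoma cells under basal conditions with no added stimulus; test concentration not given here.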 The note with it: higher = more signal.
The test system of another experiment is Lefty1. The experiment can be described thus: Lefty1 protein binding to printed compounds – biochemical, small-molecule microarray, 635/667 nm fluorescence, primary screen (AID 1139). The note with it: fluorescence 635/667, higher = more signal.
For experiment [8], the system named is wheat germ agglutinin (Triticum aestivum), Alexa647-labelled. Nature of the experiment: Alexa647-WGA lectin binding to printed small molecules – biochemical, small-molecule microarray, 635/667 nm fluorescence, artefact control for SMM control-protein annotation, profiling panel (AID 1140).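 Also: score merges 667 nm feature emission with signal to noise over triplicate slides.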 The conditions noted are these: WGA-A647 binding, 635 nm fluorescence, higher = more signal.

Experiment [9] concerns the target Luciferin 4-monooxygenase (Photinus pyralis) (UniProt P08659). Nature of the experiment: inhibition of purified Photinus pyralis luciferase – biochemical, luminescence, purified enzyme, 2006 set, primary screen (AID 1141).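 Also: cell-free assay with purified firefly luciferase at 100 ng per well in PBS; test concentration not given here.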 The conditions noted are these: purified firefly luciferase, SteadyGlo luminescence, 30 min; higher = more signal, called active from +8 up or from −8 down.

Fibroblast growth factor 2 (Homo sapiens), sequence (P09038 whole entry, looked up): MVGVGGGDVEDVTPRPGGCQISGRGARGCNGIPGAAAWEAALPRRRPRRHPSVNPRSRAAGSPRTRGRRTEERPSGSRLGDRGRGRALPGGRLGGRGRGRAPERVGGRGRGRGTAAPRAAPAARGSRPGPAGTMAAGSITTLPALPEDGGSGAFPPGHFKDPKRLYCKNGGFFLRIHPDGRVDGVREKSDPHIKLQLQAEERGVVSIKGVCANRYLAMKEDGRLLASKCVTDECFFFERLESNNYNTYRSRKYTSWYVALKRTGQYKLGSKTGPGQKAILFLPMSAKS
Follistatin (Homo sapiens), sequence (P19883 whole entry, looked up): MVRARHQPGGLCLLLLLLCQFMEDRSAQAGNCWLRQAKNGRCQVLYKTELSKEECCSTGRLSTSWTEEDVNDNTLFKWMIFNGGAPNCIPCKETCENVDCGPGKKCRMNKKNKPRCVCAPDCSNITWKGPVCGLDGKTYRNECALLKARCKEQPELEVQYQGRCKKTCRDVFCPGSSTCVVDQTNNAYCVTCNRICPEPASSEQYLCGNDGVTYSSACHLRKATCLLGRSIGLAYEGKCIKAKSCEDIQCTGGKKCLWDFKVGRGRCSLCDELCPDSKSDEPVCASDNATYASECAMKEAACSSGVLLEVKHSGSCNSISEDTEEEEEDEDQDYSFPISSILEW
Luciferin 4-monooxygenase (Photinus pyralis), sequence (P08659 whole entry, looked up): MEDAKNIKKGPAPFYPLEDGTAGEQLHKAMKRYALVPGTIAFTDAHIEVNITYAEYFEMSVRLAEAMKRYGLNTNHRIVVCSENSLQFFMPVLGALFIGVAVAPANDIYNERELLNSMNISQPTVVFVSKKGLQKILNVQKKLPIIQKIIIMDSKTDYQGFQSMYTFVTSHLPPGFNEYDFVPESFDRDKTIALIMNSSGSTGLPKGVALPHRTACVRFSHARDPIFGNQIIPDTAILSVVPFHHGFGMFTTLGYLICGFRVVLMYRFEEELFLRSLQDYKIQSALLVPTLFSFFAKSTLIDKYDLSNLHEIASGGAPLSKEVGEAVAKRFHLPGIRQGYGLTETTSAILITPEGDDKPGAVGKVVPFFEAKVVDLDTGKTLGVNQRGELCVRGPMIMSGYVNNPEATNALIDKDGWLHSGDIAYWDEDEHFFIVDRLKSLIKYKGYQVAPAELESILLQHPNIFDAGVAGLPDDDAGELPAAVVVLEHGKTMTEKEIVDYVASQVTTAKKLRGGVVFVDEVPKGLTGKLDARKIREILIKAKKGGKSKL
Focal adhesion kinase 1 (Homo sapiens), sequence (Q05397 whole entry, looked up): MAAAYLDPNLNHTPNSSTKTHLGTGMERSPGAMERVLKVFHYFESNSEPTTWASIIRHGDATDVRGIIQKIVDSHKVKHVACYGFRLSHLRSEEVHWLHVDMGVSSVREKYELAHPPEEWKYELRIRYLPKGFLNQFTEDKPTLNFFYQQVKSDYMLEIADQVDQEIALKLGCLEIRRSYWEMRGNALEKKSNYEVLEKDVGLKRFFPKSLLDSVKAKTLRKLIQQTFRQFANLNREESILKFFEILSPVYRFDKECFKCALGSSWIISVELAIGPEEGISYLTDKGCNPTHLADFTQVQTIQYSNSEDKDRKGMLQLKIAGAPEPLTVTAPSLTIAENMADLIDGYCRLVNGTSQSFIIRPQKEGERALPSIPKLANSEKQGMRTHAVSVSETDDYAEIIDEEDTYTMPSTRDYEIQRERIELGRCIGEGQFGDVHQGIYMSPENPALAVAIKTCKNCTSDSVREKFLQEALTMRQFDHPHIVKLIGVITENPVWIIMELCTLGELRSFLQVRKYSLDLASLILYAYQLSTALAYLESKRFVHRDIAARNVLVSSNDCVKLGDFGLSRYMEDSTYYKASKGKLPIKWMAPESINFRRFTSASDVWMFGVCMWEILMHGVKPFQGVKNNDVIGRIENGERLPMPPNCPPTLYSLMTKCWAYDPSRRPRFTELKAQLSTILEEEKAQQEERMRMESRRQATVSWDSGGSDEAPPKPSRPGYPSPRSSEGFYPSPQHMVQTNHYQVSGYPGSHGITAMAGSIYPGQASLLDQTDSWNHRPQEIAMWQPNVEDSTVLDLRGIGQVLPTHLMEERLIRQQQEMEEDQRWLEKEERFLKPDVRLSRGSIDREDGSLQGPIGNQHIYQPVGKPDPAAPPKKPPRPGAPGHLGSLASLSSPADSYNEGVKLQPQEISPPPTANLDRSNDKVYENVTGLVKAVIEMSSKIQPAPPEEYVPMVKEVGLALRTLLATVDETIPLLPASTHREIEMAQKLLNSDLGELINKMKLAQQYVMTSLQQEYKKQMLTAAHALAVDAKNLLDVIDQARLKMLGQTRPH

As to `CCCC1(C(=O)OC)C=C2C(=C(C)C(=O)C2C)CN1` (stereo not given), the composite z-score in experiment [1] was 2.81; in experiment [2], -0.0152; in experiment [3], 0.0853; in experiment [4], 0.892; in experiment [5], 0.503; in experiment [6], -0.343. Also, the composite z-score was -0.451 in the experiment with Lefty1 and 0.594 in experiment [8]. The z-score in [7] was 0.511; in [9], 2.26 (inactive).
As for `C=CCNC(=O)[C@H]1[C@@H]2C(=O)O[C@@H](c3ccccc3)[C@@H](c3ccccc3)N2[C@@H](c2ccccc2OCCO)[C@]12C(=O)N(C(=O)OCCOC)c1ccc(C#CC3(O)CCCCCC3)cc12`, the composite z-score in experiment [1] amounted to 0.977; in [2] it was 1.18; in experiment [3], 0.325; in experiment [4] it was 0.579; in experiment [5], 0.785; in experiment [6] it was 0.226. Further, the composite z-score with Lefty1 amounted to 0.876; in experiment [8] it was 0.763. Besides, the z-score in experiment [7] is -0.634; in [9], -1.64 (inactive).
On to `O=C1OCCC=C[C@H]2OC34C=CCN(c5ccc6ccccc6c5)C(=O)[C@H]3N(CCCO)C(=O)[C@@H]4C12` (stereo not given in full), for which the composite z-score in experiment [1] is -0.581; in [2], -2.27; in experiment [3], -0.459; in experiment [4], -0.51; in experiment [5] it was -1.25; in [6] it was -2.33. Besides, the composite z-score in the experiment on Lefty1 was -1.81; in experiment [8] it was -1.29. Further, the z-score in experiment [7] is -0.446; in experiment [9] it was -0.244 (inactive).
Turning to `[N-]=[N+]=Nc1ccccc1C[C@]1(C(=O)NCCN2CCOCC2)COC(c2ccc(OCCCO)cc2)=N1`, the composite z-score in experiment [1] is 1.34; in [2], 1.26; in experiment [3] it was 0.696; in experiment [4] it was 0.649; in experiment [5], 1.02; in experiment [6], 1.04. The composite z-score was -0.494 with Lefty1 and 0.607 in [8]. The z-score in experiment [7] was 2.08; in [9], -2.91 (inactive).
For the compound `COc1ccc([Si](C)(C)[C@@H]2[C@@H](CCO)O[C@]3(C(=O)N(Cc4ccccc4)c4ccc(N5CCOC5=O)cc43)[C@H]2C)cc1`, the composite z-score was 0.515 in experiment [1]; 1.11 in [2]; -0.0211 in experiment [3]; 0.661 in experiment [4]; 0.36 in experiment [5]; 0.19 in [6]. For the same compound, the composite z-score in the experiment on Lefty1 came to 0.49; in experiment [8] it was 0.896. The z-score was -0.771 in [7] and 0.6 (inactive) in [9].
For the compound `CCOC(=O)C[C@H]1[C@H](OC(=O)c2ccc(-c3ccccc3)cc2)[C@@H](NC(=O)CC(C)C)c2cc(OCCCO)ccc2N1C(=O)c1ccc2ccccc2n1`, the composite z-score in experiment [1] was -0.282; in experiment [2], 0.516; in experiment [3] it was 0.365; in experiment [4] it was 0.944; in experiment [5], 0.285; in [6], 0.0792. The composite z-score with Lefty1 was found to be 0.455; in [8], 0.262. Moreover, the z-score in experiment [7] is 0.5; in experiment [9], 0.854 (inactive).
On to `CC(C)[Si](C#C[Si](C(C)C)(C(C)C)C(C)C)(O[C@H](c1ccccc1)c1cn(Cc2ccccc2)nn1)C(C)C`, for which the composite z-score in experiment [1] was found to be 0.259; in experiment [2], 0.733; in experiment [3], 0.23; in [4], 0.436; in experiment [5] it was 0.532; in experiment [6], 0.2. Moreover, the composite z-score was found to be 0.635 in the experiment on Lefty1 and 0.212 in [8]. In addition, the z-score in experiment [7] was 0.238; in [9] it was 0.87 (inactive).
As for `CCC1=C2CN(Cc3ccccc3)[C@@H](C(=O)Cc3ccccc3)C2C=CCC1` (stereo not given in full), the composite z-score in [1] was 0.797; in [2], -0.0353; in experiment [3] it was -0.383; in experiment [4], 0.666; in experiment [5] it was 0.578; in experiment [6], 0.0052. In addition, the composite z-score with Lefty1 turned out to be 0.352; in experiment [8] it was 0.557. For the same compound, the z-score in experiment [7] is -1.22; in experiment [9], 0.313 (inactive).
In the case of `CN(C)C(=O)[C@@]1(Cc2ccccc2)N=C(c2ccc(OCCCO)cc2)O[C@H]1c1ccccc1`, the composite z-score came out at 2.33 in [1]; 1.24 in experiment [2]; 0.179 in experiment [3]; 0.971 in [4]; 0.232 in experiment [5]; 0.393 in [6]. The composite z-score in the experiment with Lefty1 is -0.557; in experiment [8] it was 1.21. Also, the z-score in [7] was 0.568; in experiment [9], -0.794 (inactive).
For the compound `COc1cc2c(cc1O)C(C1CC1)N(C)CC2` (stereo not given), the composite z-score in experiment [1] was -1.19; in [2], -2.06; in experiment [3], -0.532; in [4] it was -1.18; in experiment [5], -1.09; in experiment [6], -0.716. For the same compound, the values for the composite z-score (with Lefty1; in experiment [8]) were -1.59 and -0.413, respectively. Moreover, the results for the z-score in [7] and in experiment [9] were 1.32 and -0.872 (inactive), respectively.
Turning to `CC1CC/C=C\[C@H]2OC34C=CCN(c5ccc6ccccc6c5)C(=O)[C@H]3N(CCCO)C(=O)[C@@H]4C2C(=O)O1` (stereo not given in full), the composite z-score in [1] is 1.08; in [2] it was -0.453; in experiment [3] it was -0.633; in experiment [4], -0.794; in [5] it was -0.82; in experiment [6] it was -1.86. Besides, the composite z-score in the experiment on Lefty1 is -1.12; in experiment [8] it was -0.985. Further, the z-score was -0.148 in experiment [7] and -0.212 (inactive) in experiment [9].
